Test results reported in PubChem BioAssay (NCI).
About 79,000 compounds went through this panel and 15% of them were active in at least one assay; those are over-represented in the sample as a whole. Unmarked numbers belong to inactive results. Activity calls are given as the source filed them. No stated cut-off is given here; in the data, active means growth inhibition above about 70%; inactive means the rest.

Tests used:
[1] = NCI Yeast Anticancer Drug Screen. Data for the rad50 strain (AID 155);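 further: 0% = growth of vehicle-only cultures of the same strain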; conditions: S. cerevisiae rad50 strain growth inhibition, active compounds read high
Procedure, shortened: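 Compounds were tested on a yeast strain with an engineered DNA damage repair alteration; the reported value is growth inhibition normalised to vehicle treatment.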

[2] = NCI Yeast Anticancer Drug Screen. Data for the mec2-1 strain (AID 157); conditions: S. cerevisiae mec2-1 strain, active compounds read high
Procedure, shortened: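 Yeast mec2-1 mutant treated with compound. Readout: growth inhibition vs vehicle controls.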

[3] = NCI Yeast Anticancer Drug Screen. Data for the sgs1 mgt1 strain (AID 161);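 further: 0% = growth of cultures given vehicle only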; conditions: S. cerevisiae sgs1 mgt1 strain, active compounds read high
Procedure, shortened: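 Inhibition of yeast growth, normalised to vehicle-treated controls, is reported for a strain bearing genetic alterations in DNA damage repair.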

[4] = NCI Yeast Anticancer Drug Screen. Data for the cln2 rad14 strain (AID 165);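 further: 0% = growth equal to vehicle treated cultures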; conditions: S. cerevisiae cln2 rad14 strain, active compounds read high
Procedure, shortened: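 cln2 rad14 yeast strain; compound exposure; growth inhibition read vs vehicle controls.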

[5] = NCI Yeast Anticancer Drug Screen. Data for the bub3 strain (AID 167); conditions: S. cerevisiae bub3 mutant strain, active compounds read high
Procedure, shortened: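 Growth of a checkpoint-deficient yeast mutant is measured after compound exposure. Values represent inhibition relative to vehicle.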

[6] = NCI Yeast Anticancer Drug Screen. Data for the mlh1 rad18 strain (AID 175); conditions: S. cerevisiae mlh1 rad18 strain growth inhibition, active compounds read high
Procedure, shortened: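 Yeast w/ defined DNA-repair lesions; compound exposure; growth vs vehicle controls → % inhibition.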

[7] = at 5.0 µM (retest, dose inferred, filed as 0.5)
[8] = at 50.0 µM (retest, dose inferred, filed as 5.0)

Row | SMILES | growth inhibition [1, 7] | growth inhibition [1, 8] | growth inhibition ([1]; at 50.0 µM) | growth inhibition [2, 7] | growth inhibition [2, 8] | growth inhibition ([2]; at 50.0 µM) | growth inhibition [3, 7] | growth inhibition [3, 8] | growth inhibition ([3]; at 50.0 µM) | growth inhibition [4, 7] | growth inhibition [4, 8] | growth inhibition ([4]; at 50.0 µM) | growth inhibition [5, 7] | growth inhibition [5, 8] | growth inhibition ([5]; at 50.0 µM) | growth inhibition [6, 7] | growth inhibition [6, 8] | growth inhibition ([6]; at 50.0 µM)
1 | O=C(C1=Cc2ccccc2OC1)N1CCN(c2cccc(Cl)c2)CC1 | -1% | 96% (active) | 49.3% | -6% | 98% (active) | 35.9% | 1% | 97% (active) | 72.2% (active) | -6% | 97% (active) | 57.8% | 10% | 97% (active) | 89.5% (active) | -12% | 97% (active) | 71.2% (active)
2 | CC1C/C(=N\N(C)C)C(C#N)(C#N)C1(C#N)C#N (configuration not stated) | 30% | 99% (active) | 81% (active) | 45% | 99% (active) | 81.1% (active) | 26% | 97% (active) | 66.5% | 27% | 79% (active) | 37.8% | 47% | 99% (active) | 62.2% | 59% | 99% (active) | 92% (active)
3 | N/N=C(/N)SCCCCCCCCCCS/C(N)=N/N | -6% | 5% | 21.4% | -4% | 78% (active) | 48.5% | -35% | 76% (active) | 82.3% (active) | -10% | -28% | 51.9% | -6% | 7% | 15.2% | -8% | 39% | 79.8% (active)
4 | CC[N+](CC)(CC)Cc1ccc(C[N+](CC)(CC)CC)cc1 | 8% | -4% | 16.9% | 1% | -2% | 54.2% | 6% | -15% | -0.8% | 4% | 7% | 92.4% (active) | 5% | -4% | 95.5% (active) | 2% | -4% | 17.4%
5 | CN(Cc1cc(Br)cc(Br)c1O)Cc1c[nH]c2ccccc12 | -1% | 8% | 68.1% | 12% | 31% | 31.1% | 0% | 14% | 86.4% (active) | -2% | 0% | 62.2% | -4% | -1% | 40.9% | 36% | 48% | 74.5% (active)
6 | CCCCCCCCCCCC(=O)OCCOP(=O)(OCC)OCC | -1% | 91% (active) | 87.2% (active) | 2% | 98% (active) | 20.9% | 4% | 99% (active) | 96.5% (active) | -4% | 97% (active) | 74.7% (active) | -1% | 97% (active) | -9.15% | -1% | 98% (active) | 79.2% (active)
7 | CN(CCO)CCn1cnc2c1c(=O)n(C)c(=O)n2C | -7% | 5% | -36.7% | -8% | 9% | -13.9% | 7% | -2% | 1.65% | -15% | -12% | -21.8% | -4% | 9% | -7.15% | -11% | -1% | -5.9%
8 | O=C(c1ccccc1)C(C(=O)c1ccccc1)c1ccc2ccccc2n1 | 0% | 1% | 19.2% | 1% | -4% | 2.75% | -2% | -1% | 63.5% | -2% | 1% | 9.75% | 1% | -4% | 19.1% | -2% | -3% | 22.9%
9 | CCCCCC/C=C\C=O | -1% | 4% | 67.7% | -6% | 13% | 37.1% | 3% | 17% | 64% | -6% | 12% | 52% | -2% | 6% | 79.5% (active) | 0% | 5% | 51.4%
10 | CC(=O)Nc1ccc(/C=C2/NC(=S)N(/C=C3\C(=O)Oc4ccccc4C3=O)C2=O)cc1 | -10% | 50% | 70.7% (active) | -19% | 60% | 76.5% (active) | -6% | 29% | 78.7% (active) | -15% | 64% | 86% (active) | -12% | 36% | 67.2% | -9% | 44% | 76.2% (active)
11 | CN(C)c1ccc(C(c2ccc(N(C)C)cc2)c2ccc3c(c2)OCO3)cc1 | 98% (active) | 66% | 95% (active) | 99% (active) | 62% | 94% (active) | 97% (active) | 85% (active) | 95.8% (active) | 98% (active) | 32% | 88.8% (active) | 99% (active) | 81% (active) | 90% (active) | 98% (active) | 90% (active) | 91.6% (active)
12 | CN(C)CCCNc1c(C#N)[n+]([O-])c2cc(Cl)ccc2[n+]1[O-] | 59% | 93% (active) | 66.7% | 72% (active) | 93% (active) | 43.5% | 60% | 90% (active) | 61.9% | 70% (active) | 90% (active) | 45.6% | 88% (active) | 94% (active) | 60% | 80% (active) | 93% (active) | 68.8%
13 | Cc1cc(C)c(N2C(=O)C=CC2=O)c(C)c1 | 98% (active) | 98% (active) | 99.7% (active) | 99% (active) | 99% (active) | 99.7% (active) | 99% (active) | 98% (active) | 99.3% (active) | 99% (active) | 98% (active) | 99.2% (active) | 99% (active) | 98% (active) | 99.5% (active) | 98% (active) | 98% (active) | 99.3% (active)
14 | Cc1nc(Cl)nc(N)c1[N+](=O)[O-] | 2% | 44% | 53.8% | 8% | 55% | 44.1% | 3% | 30% | 24.8% | -3% | 19% | 10.8% | -6% | 31% | 22.9% | 6% | 41% | 45.1%
15 | CC(O)C(O)C(O)C(O)C(O)C(=O)O (configuration not stated) | -2% | -6% | 18.4% | -2% | -1% | 10.9% | -1% | -2% | -9.1% | 4% | -3% | 1.95% | 0% | 4% | 45.7% | -1% | -7% | -10.9%
16 | CC(=O)/C(=C/n1c(=S)[nH]c2ccc([N+](=O)[O-])cc21)C(=O)Nc1ccc(Cl)cc1 | 1% | -1% | 10.9% | -9% | 2% | 6.75% | 0% | -5% | 16.7% | -21% | -17% | 46.4% | -4% | -2% | 15.6% | 1% | -2% | 22.3%
17 | CC(C)(Br)C(=O)/C=C/c1ccc(Cl)cc1 | 92% (active) | 100% (active) | 99.5% (active) | 92% (active) | 100% (active) | 99.7% (active) | 94% (active) | 99% (active) | 99.6% (active) | 89% (active) | 100% (active) | 99.7% (active) | 38% | 99% (active) | 99.3% (active) | 97% (active) | 100% (active) | 99.4% (active)
18 | COC1OC(COC(=O)c2ccccc2)CC1F (configuration not stated) | 16% | -26% | 93.5% (active) | -8% | -22% | 94.8% (active) | -12% | -13% | 94% (active) | -24% | -2% | 91.8% (active) | 19% | 26% | 93.3% (active) | 18% | -54% | 92.2% (active)
19 | C#CC[N+](CC)(CC)CCNC(=O)CCCCCCCCCCCCCCC | 97% (active) | 99% (active) | 99.5% (active) | 81% (active) | 99% (active) | 99.7% (active) | 98% (active) | 100% (active) | 99.6% (active) | 51% | 99% (active) | 98.8% (active) | 92% (active) | 99% (active) | 99.6% (active) | 49% | 99% (active) | 99.5% (active)
